Assay [1] addresses Thyrotropin receptor (Homo sapiens) (UniProt P16473). Briefly: qHTS assay to identify small molecule antagonists of the thyroid stimulating hormone receptor (TSHR) signaling pathway (AID 1259385; calls by dose curve; note: nearly all actives have a fitted effect of over 20% in size). Summed up:
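Antagonist mode: compound-treated TSHR-expressing HEK293 cells were stimulated with 1.5 ng/mL TSH (final) in presence of Ro20-1724 for 30 min at RT. HTRF cAMP detection after 1 h; each compound tested at 15 concentrations, triplicate.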

Assay [2] in a line: qHTS assay to identify small molecule agonists of the estrogen receptor alpha (ER-alpha) signaling pathway in the presence of an antagonist - cell viability counter screen (AID 1259386).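 Note: series mostly up to about 92 µM; cells exposed to compounds for 22 h at 37 °C before the viability read; nearly all actives have a fitted effect of over 30% in size.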 Summed up: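 The test measures whether compounds kill ER-alpha reporter cells (VM7Luc4E2) under antagonist co-treatment (ICI-182,780, 10.0nM). Fluorescence from CellTiter-Fluor is read after a 22hr exposure.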
(qHTS replaces the single test concentration by a dilution series.)

The target in assay [3] is Progesterone receptor (Homo sapiens) (UniProt P06401). Briefly: qHTS assay to identify small molecule agonists of the progesterone receptor (PR) signaling pathway (AID 1346784; calls by dose curve; note: nearly all actives have a fitted effect of over 30% in size). The method in brief: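 HEK 293T PR-UAS-bla reporter cells, 2% charcoal-stripped FBS; 6 hr settle at 37C/5% CO2, compound (DMSO) 16 hr, LiveBLAzer B/G FRET substrate 2 hr RT, fluorescence intensity read.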
Chain of Progesterone receptor (Homo sapiens) (P06401 whole entry, looked up): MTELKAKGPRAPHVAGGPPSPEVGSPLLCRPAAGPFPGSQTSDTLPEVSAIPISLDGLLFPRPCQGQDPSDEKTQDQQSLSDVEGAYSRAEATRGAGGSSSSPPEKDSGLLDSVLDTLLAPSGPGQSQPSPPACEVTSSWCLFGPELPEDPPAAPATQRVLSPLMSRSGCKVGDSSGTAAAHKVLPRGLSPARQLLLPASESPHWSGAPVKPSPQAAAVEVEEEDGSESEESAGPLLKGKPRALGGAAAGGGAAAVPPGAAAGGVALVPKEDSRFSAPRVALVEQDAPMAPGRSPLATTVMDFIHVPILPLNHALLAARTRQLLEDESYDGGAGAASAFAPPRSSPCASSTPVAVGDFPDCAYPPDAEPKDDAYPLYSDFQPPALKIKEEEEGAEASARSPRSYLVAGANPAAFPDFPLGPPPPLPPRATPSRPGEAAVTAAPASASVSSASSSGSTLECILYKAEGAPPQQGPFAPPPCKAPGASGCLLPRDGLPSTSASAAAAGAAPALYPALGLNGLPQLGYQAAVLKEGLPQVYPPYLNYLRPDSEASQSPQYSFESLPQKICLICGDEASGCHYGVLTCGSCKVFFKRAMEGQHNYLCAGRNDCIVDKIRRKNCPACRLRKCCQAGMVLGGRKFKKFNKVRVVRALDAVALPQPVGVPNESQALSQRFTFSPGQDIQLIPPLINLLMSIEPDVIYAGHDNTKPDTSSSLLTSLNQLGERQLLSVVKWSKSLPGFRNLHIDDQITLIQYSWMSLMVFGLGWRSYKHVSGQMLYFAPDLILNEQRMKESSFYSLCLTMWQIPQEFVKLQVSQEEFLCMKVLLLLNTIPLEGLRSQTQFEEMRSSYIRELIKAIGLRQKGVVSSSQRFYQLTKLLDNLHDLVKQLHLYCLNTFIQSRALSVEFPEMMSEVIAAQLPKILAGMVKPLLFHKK

For assay [4] the target is unchanged. Briefly: qHTS assay to identify small molecule antagonists of the progesterone receptor (PR) signaling pathway (AID 1346795; active = well fitted inhibition curve with a large enough effect in the signal ratio in the repeat runs, not every such curve was filed as active; the % refers to the signal ratio). The method in brief:
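Beta-lactamase reporter, HEK293T PR-UAS-bla line; 2% charcoal-stripped FBS; 6 hr pre-incubation, 37C/5% CO2. Compound + R5020 1 nM final, 16 hr. LiveBLAzer B/G FRET substrate, 2 hr RT; fluorescence intensity read.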

Assay [5] is described as follows: qHTS assay to identify small molecule antagonists of the progesterone receptor (PR) signaling pathway - cell viability counter screen (AID 1346798). Note: series mostly up to about 92 µM; nearly all actives have a fitted effect of over 50% in size. Summed up: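 Luminescence readout (CellTiter-Glo, 30 min, RT) of viability in PR-UAS-bla HEK293T cells exposed to compound and R5020 agonist for 16 hr at 37C, 5% CO2; run in the same wells as the beta-lactamase reporter read.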

Assay [6] is described as follows: qHTS assay to identify small molecule agonists of the progesterone receptor (PR) signaling pathway - cell viability counter screen (AID 1346799; calls by dose curve; note: nearly all actives have a fitted effect of over 45% in size). Summed up: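 HEK293T PR-UAS-bla, 3,000 cells/well, 2% charcoal-stripped FBS; 6 h settle, compound 16 h at 37C/5% CO2; LiveBLAzer 2 h RT, then CellTiter-Glo 30 min RT, luminescence read.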
Assay [7] is described as follows: qHTS assay to identify small molecule antagonists of the TGF-beta/Smad signaling pathway - cell viability counter screen (AID 1346824). Note: nearly all actives have a fitted effect of over 50% in size. The method in brief: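 Cytotoxicity counter-screen run in the same wells as the beta-lactamase Smad reporter read: CellTiter-Glo luminescence after 30 min at room temperature. HEK 293T SBE-bla cells had 5 hr compound exposure at 37 C with TGF-beta1 (0.25 ng/mL stock).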

Assay [8] is described as follows: qHTS assay to identify small molecule agonists of the TGF-beta/Smad signaling pathway - cell viability counter screen (AID 1346829). Note: top concentration of the series differs between compounds; nearly all actives have a fitted effect of over 45% in size. Summed up:
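Compound-treated SBE-bla HEK 293T cells (5 hr, 37 C) were assessed for viability with CellTiter-Glo in parallel with the reporter read.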

Assay [9] can be described thus: qHTS assay to identify small molecule agonists of the TGF-beta/Smad signaling pathway (AID 1346859; active = well fitted activation curve with a large enough effect in the signal ratio in the repeat runs, not every such curve was filed as active; the % refers to the signal ratio; note: series mostly up to about 77 µM). The method in brief:
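Read-out: fluorescence at 460 and 530 nm (405 nm excitation) after a 2 hr room-temperature incubation with beta-lactamase FRET substrate. SBE-bla HEK 293T cells had been treated with test compounds for 5 hr at 37 C.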

The target of assay [10] is Thyrotropin-releasing hormone receptor (Homo sapiens) (UniProt P34981). The experiment in a line: qHTS assay to identify small molecule antagonists of the thyrotropin-releasing hormone receptor (TRHR) signaling pathway (AID 1346877; active = well fitted inhibition curve with a large enough effect in the repeat runs, not every such curve was filed as active; note: series mostly up to about 51 µM). The method in brief:
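Overnight-plated (18 h, 37 °C) HEK293 cells expressing TRHR were dye-loaded 2 h, treated with compound, then stimulated with TRH at 1 nM final. Fluorescence intensity was captured every second for 3 min.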

Assay [11] has the same target. Briefly: qHTS assay to identify small molecule agonists of the thyrotropin-releasing hormone receptor (TRHR) signaling pathway (AID 1346891; calls by dose curve;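 note: HEK293 cells expressing TRHR with calcium dye readout; series mostly up to about 58 µM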). The method in brief: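 HEK293/TRHR cells, 1500 per well, 18 h 37 °C; Ca dye 2 h 37 °C; pin-tool compound addition (agonist mode); kinetic fluorescence 3 min, 1 s reads; 15 concentrations, triplicate.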
Assay [12] is described as follows: Human pregnane X receptor (PXR) small molecule agonists, qHTS cell viability counter screen (AID 1346977). Note: nearly all actives have a fitted effect of over 50% in size. The method in brief: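 Fluorescence read-out (CellTiter-Fluor) of viability in PXR-Luc HepG2 cells, multiplexed with the luciferase agonist read. Compounds in DMSO added after 5hr plating; 24hr total exposure at 37C, 5% CO2.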
Assay [13] can be described thus: Caspase-3/7 induction in HepG2 cells by small molecules, qHTS assay (AID 1346978). Note: nearly all actives have a fitted effect of over 15% in size. Summed up: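 Caspase-3/7 induction was measured by Caspase-Glo 3/7 luminescence (30 min, room temperature) after a 17 hr compound exposure of wild-type HepG2 cells seeded at 2,000 per well and pre-incubated 5 hr.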
Assay [14] can be described thus: Caspase-3/7 induction in CHO-K1 cells by small molecules, qHTS cell viability counter screen (AID 1346979). Note: nearly all actives have a fitted effect of over 35% in size. The method in brief: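 CHO-K1 wt, 1,500 cells/well; 5hr pre-incubation 37C/5% CO2; compound pin transfer (DMSO); 16hr exposure; CellTiter-Fluor added, 1hr, fluorescence read.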
Assay [15] can be described thus: Caspase-3/7 induction in CHO-K1 cells by small molecules, qHTS assay (AID 1346980). Note: nearly all actives have a fitted effect of over 15% in size. The method in brief:
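Luminescent Caspase-Glo 3/7 read (30min, room temperature) quantified apoptosis induction. Cells were wild-type CHO-K1, treated with compound for 17hr at 37 C and 5% CO2.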

Assay [16] is described as follows: Caspase-3/7 induction in HepG2 cells by small molecules, qHTS cell viability counter screen (AID 1346981). Note: series mostly up to about 92 µM; nearly all actives have a fitted effect of over 30% in size. Summed up: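 Treatment of HepG2 cells with DMSO-delivered compounds ran 16 hr at 37 C following a 5-hr pre-incubation of 2,000 cells/well. CellTiter-Fluor fluorescence, read after 1 hr, served as the viability measure in a qHTS format.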
Assay [17] has as its target Nuclear receptor subfamily 1 group I member 2 (Homo sapiens) (UniProt O75469). Briefly: Human pregnane X receptor (PXR) small molecule agonists, qHTS assay (AID 1346982). Note: nearly all actives have a fitted effect of over 35% in size. Note: potency is the fitted concentration of half-maximal effect. The method in brief: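 Stable HepG2 line reporting PXR-mediated CYP3A4 expression via luciferase. Treatment: 24 hr with compounds in DMSO at 37 C. Detection: ONE-Glo luminescence.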
Assay [18] concerns the target Nuclear receptor subfamily 1 group I member 2 (Rattus norvegicus) (UniProt Q9R1A7). Briefly: Rat pregnane X receptor (rPXR) activation by small molecules, qHTS assay (AID 1346983). Note: nearly all actives have a fitted effect of over 20% in size. The settings on record: rPXR luciferase reporter cells, One-Glo luminescence, 24 h; max activation: active compounds read high. Summed up:
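Luminescent readout (One-Glo luciferase, 30 min room temperature) followed 24 hr compound treatment at 37 C of rPXR cells plated 2,000 per well and preincubated 5hr; qHTS format with compounds delivered in DMSO.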

Assay [19] concerns the target Nuclear receptor subfamily 1 group I member 2 (Homo sapiens) (UniProt O75469). The experiment in a line: CYP3A4 induction through human pregnane X receptor (PXR) by small molecules, qHTS assay (AID 1346984). Note: nearly all actives have a fitted effect of over 40% in size. The method in brief:
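After 24 h at 37C with compound, DPX-2 cells (HepG2, co-transfected PXR response element and CYP3A4 promoter-luciferase) got 3uM final P450-Glo Luciferin-IPA for 3 h; One-Glo luminescence followed.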

Assay [20] has the same target. Briefly: Human pregnane X receptor (PXR) activation by small molecules, qHTS assay (AID 1346985). Note: nearly all actives have a fitted effect of over 40% in size. Summed up: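 DPX-2 cells (HepG2 co-transfected with a PXR response element and a CYP3A4-promoter luciferase construct) were seeded at 2,000 per well, rested 5 hr at 37C, then exposed to DMSO-dissolved compounds for 24 hr. Activation was read as luciferase luminescence.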

Unmarked numbers belong to inactive results. Inconclusive results are not listed. Calls of active or inactive are those of the source. Unless noted, calls come from the whole dose curve; as a rule, active = well fitted curve in the direction sought with a large enough effect in the repeat runs; inconclusive = weak or mixed curves; inactive = no such curve, though single readings can be large; an effect the other way counts as inactive or inconclusive.
% is set by controls: 0 for no effect and ±100 for the full control effect.

Chain of Nuclear receptor subfamily 1 group I member 2 (Homo sapiens) (O75469 whole entry, looked up): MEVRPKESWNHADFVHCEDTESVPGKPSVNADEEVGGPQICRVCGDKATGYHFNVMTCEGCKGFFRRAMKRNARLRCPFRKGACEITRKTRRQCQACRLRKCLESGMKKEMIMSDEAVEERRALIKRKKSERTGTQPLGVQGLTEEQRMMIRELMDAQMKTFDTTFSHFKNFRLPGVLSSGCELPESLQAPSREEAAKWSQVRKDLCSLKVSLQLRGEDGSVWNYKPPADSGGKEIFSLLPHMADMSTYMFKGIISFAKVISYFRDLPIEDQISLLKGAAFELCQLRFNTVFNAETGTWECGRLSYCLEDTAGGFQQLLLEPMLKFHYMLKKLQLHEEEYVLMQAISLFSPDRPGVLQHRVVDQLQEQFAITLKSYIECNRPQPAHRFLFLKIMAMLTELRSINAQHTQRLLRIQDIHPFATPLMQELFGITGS
Chain of Thyrotropin receptor (Homo sapiens) (P16473 whole entry, looked up): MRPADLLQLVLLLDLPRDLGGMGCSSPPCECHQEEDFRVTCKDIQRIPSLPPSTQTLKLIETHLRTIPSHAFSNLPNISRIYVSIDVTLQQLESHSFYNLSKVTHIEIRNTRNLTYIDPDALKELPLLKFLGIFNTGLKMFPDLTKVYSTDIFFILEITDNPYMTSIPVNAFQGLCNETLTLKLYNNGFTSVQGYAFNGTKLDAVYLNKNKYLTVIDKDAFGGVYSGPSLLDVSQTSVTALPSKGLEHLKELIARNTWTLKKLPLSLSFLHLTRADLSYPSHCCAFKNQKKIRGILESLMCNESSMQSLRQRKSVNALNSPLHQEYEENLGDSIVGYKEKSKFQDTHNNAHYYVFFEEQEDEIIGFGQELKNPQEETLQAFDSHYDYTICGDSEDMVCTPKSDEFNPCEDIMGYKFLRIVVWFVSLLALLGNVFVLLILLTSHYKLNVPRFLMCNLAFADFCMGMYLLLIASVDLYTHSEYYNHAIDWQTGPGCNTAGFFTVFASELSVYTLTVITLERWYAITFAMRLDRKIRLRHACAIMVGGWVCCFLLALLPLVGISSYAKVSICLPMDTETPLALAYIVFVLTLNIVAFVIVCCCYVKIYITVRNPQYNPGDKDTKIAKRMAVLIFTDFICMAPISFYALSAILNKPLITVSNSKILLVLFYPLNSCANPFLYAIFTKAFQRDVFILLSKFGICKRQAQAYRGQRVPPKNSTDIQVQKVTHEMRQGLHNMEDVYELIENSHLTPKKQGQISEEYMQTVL
Chain of Thyrotropin-releasing hormone receptor (Homo sapiens) (P34981 whole entry, looked up): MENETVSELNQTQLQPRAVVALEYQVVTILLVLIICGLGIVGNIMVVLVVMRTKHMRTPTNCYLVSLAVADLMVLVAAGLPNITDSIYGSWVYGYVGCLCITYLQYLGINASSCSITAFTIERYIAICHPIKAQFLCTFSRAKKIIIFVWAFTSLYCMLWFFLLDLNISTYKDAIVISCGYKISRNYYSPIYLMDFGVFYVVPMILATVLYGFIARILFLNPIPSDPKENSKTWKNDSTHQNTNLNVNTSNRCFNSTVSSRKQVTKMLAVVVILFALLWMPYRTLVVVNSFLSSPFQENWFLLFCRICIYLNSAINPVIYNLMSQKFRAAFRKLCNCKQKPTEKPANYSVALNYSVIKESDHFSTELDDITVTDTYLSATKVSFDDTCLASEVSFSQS
Chain of Nuclear receptor subfamily 1 group I member 2 (Rattus norvegicus) (Q9R1A7 whole entry, looked up): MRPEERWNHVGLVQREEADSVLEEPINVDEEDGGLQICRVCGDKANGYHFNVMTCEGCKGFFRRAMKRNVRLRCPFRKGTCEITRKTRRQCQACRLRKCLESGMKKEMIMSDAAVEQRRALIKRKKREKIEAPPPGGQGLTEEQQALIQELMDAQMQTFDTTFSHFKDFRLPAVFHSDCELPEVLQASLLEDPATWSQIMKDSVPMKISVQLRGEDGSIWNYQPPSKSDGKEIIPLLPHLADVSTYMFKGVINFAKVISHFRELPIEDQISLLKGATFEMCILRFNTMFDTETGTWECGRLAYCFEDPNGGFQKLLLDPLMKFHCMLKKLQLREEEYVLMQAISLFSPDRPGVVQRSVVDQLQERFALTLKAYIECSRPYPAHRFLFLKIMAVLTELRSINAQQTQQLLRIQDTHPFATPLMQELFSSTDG

`C=CCOC(=O)COCCC(C)C`: the Potency result in assay [1], in assay [2], in assay [3], in [4], in assay [5] and in assay [6] was “inactive” in each case. In addition, the Potency entry in assay [8], in [9], in [12], in [13], in assay [14] and in assay [16] was “inactive” throughout. In addition, the Potency entry in [17] was “inactive”. The outcome in assay [7], in [10], in assay [11] and in assay [15] was inactive.

On to `CCC(C)(C)C(=O)O`, for which the Potency entry in assay [1], in assay [2], in assay [3], in [4], in assay [5] and in assay [6] was “inactive” each time. For the same molecule, the Potency entry in assay [8], in assay [9], in [12], in [13], in [14] and in assay [16] was “inactive” throughout. The Potency result in assay [17] was “inactive”. The outcome in assay [7], in assay [10], in [11] and in assay [15] was inactive.

Consider `O=S(=O)(Cl)c1c(Cl)cccc1Cl`, for which the Potency entry in assay [1], in [2], in assay [3], in assay [4], in assay [5] and in [6] was “inactive” each time. Moreover, the Potency result in assay [8], in assay [9], in assay [12], in assay [13], in [14] and in assay [16] was “inactive” in each case. The Potency result in assay [17] was “inactive”. For the same molecule, the outcome in assay [7], in assay [10], in assay [11] and in [15] was inactive.

For `CCN(CC)CCNC(=O)c1cc(Cl)c(N)cc1OC`, the Potency result in assay [1], in assay [2], in assay [3], in [4], in [5] and in assay [6] was “inactive” each time. Also, the Potency result in assay [8], in [9], in [12], in [13], in assay [14] and in assay [17] was “inactive” throughout. Besides, the molecule was called inactive in [7], in assay [10], in [11] and in assay [15].

As for `CCCCCCC(O)CCOC(C)=O` (stereo not drawn), the Potency entry in assay [1], in assay [2], in assay [3], in [4], in assay [5] and in assay [6] was “inactive” throughout. The Potency entry in [8], in assay [9], in [12], in assay [13], in assay [14] and in [16] was “inactive” throughout. Further, in [17], the Potency entry was “inactive”. The molecule was classed as inactive in assay [7], in assay [10], in assay [11] and in assay [15].

For the molecule `CC(C)(C)CCCCCCOC(=O)c1ccccc1C(=O)OCCCCCCC(C)(C)C`, the Potency entry in assay [1], in [2], in assay [3], in [4], in assay [5] and in assay [6] was “inactive” each time. Further, the Potency result in assay [8], in [9], in assay [12], in assay [13], in assay [14] and in [16] was “inactive” throughout. Moreover, the outcome in assay [7], in assay [10], in assay [11] and in assay [15] was inactive. Besides, the Potency in assay [17] is 61.2 µM (active).

Turning to `CC(=O)OC(C)C[N+](C)(C)C` (stereo not drawn), the Potency entry in assay [1], in assay [2], in assay [3], in assay [4], in assay [5] and in [6] was “inactive” each time. Moreover, the Potency entry in [8], in [9], in assay [12], in [13], in [14] and in [16] was “inactive” throughout. The Potency entry in assay [17], in assay [19] and in assay [20] was “inactive” each time. For the same molecule, the molecule was called inactive in assay [7] and in assay [15]. In addition, the max activation in assay [18] was -2.41%.

As for `COC(OC)OC`, the Potency entry in assay [1], in [2], in [3], in assay [4], in [5] and in assay [8] was “inactive” in each case. Moreover, the Potency entry in assay [9], in assay [12], in assay [13], in [14], in [16] and in assay [17] was “inactive” throughout. Moreover, the call in assay [7] and in [15] was inactive.

The values above are taken from PubChem BioAssay (Tox21).
